Structures are written as SMILES. Hit rate of the full screen: of about 99,000 compounds, about 390 (0.39%) were called active. No stated cut-off is given here; in the data, active means TR-FRET ratio above about 2000; inactive means the rest. Many of the other results were omitted from the sample, so actives are more common in it than they were.

The source of these data is PubChem BioAssay AID1048 (The Scripps Research Institute Molecular Screening Center, 2008).

This assay in a line: TR-FRET detection interference compounds, artefact control for PPARgamma SRC-3 recruitment agonists, biochemical, TR-FRET ratio (AID 1048). Particulars: TR-FRET artefact counter-screen, PPARgamma/SRC-3 format; at 8 µM; hits give high values. On the technique in general: In TR-FRET formats the signal depends on donor and acceptor labels being close together.
Regarding `O=C(NCc1ccncc1)NC12CC3CC(CC(C3)C1)C2`, the TR-FRET ratio is 1490 (inactive).

With `O=C(O)Cc1sc(-c2ccc(C(=O)O)cc2)nc1-c1ccccc1`, the TR-FRET ratio was 1690 (inactive).

Take `CCOC(=O)C1C(c2ccc(Cl)cc2)NC(=S)NC1(O)C(F)(F)F` (configuration not stated): the TR-FRET ratio is 1580 (inactive).

With `O=C(Cc1ccccc1)NNC(=O)C1CCN(c2ncccn2)CC1`, the TR-FRET ratio was 1500 (inactive).

With `CCc1ccc(NC(=O)CC2C(=O)NCCN2C(=S)Nc2ccccc2)cc1` (configuration not stated), the TR-FRET ratio was 1500 (inactive).

With `Cc1[nH]nc(SCC(=O)NCC(C)C)c1[N+](=O)[O-]`, the TR-FRET ratio is 1720 (inactive).

For the molecule `Cc1cccc(NC(=O)c2sc(-c3ccccc3)nc2-c2ccc([N+](=O)[O-])cc2)c1`, the TR-FRET ratio is 1630 (inactive).

Turning to `CCCCN(C(=O)c1ccc(OC(F)(F)F)cc1)c1c(N)n(CCC)c(=O)[nH]c1=O`, the TR-FRET ratio was 1550 (inactive).

Consider `CC(=O)Nc1ccc(Nc2nc3c(S(=O)(=O)c4ccc(C)c(C)c4)nnn3c3ccccc23)cc1`, for which the TR-FRET ratio was 1560 (inactive).

Consider `Cc1ccc(-c2nc(-c3cccnc3)sc2CC(=O)Nc2ccc(C)c(Cl)c2)cc1`, for which the TR-FRET ratio is 3550 (active).

Regarding `CCOC(=O)c1c(NC(=O)C(C)Sc2c[nH]c3ccccc23)sc2c1CCC2` (configuration not stated), the TR-FRET ratio is 3480 (active).

Take `CC(Sc1cccc[n+]1[O-])C(=O)Nc1cccc(S(=O)(=O)N2CCOCC2)c1` (configuration not stated): the TR-FRET ratio is 1620 (inactive).

On to `OCCC1CN(Cc2cnc(-c3ccccc3)s2)CCN1CCc1ccccc1` (configuration not stated), for which the TR-FRET ratio was 1800 (inactive).

In the case of `O=C(O)CCN(Cc1ccccc1)S(=O)(=O)c1c(Cl)cccc1Cl`, the TR-FRET ratio was 1570 (inactive).

Regarding `CC1=CC=CN2C1=NC(=O)CC2(C)C(=O)N(CC(=O)NC1CCCC1)c1ccccc1C` (configuration not stated), the TR-FRET ratio was 1450 (inactive).

Take `COC(=O)c1ccc(/C=N/OCC(=O)Nc2cc(F)ccc2F)cc1`: the TR-FRET ratio was 1390 (inactive).

`CCc1ccc(OCC(=O)OCC(=O)c2c(N)n(C)c(=O)n(C)c2=O)cc1`: the TR-FRET ratio is 1320 (inactive).

As for `CCn1c(=O)cc(SCC(=O)NCCC2=CCCCC2)c2ccccc21`, the TR-FRET ratio was 1710 (inactive).

`CCN(CC)c1ccc(C(=O)N/N=C/c2ccc(N3CCOCC3)cc2)cc1`: the TR-FRET ratio is 1580 (inactive).

`CCN1CCN(C(=O)CCN2C(=O)c3ccccc3C2=O)CC1`: the TR-FRET ratio was 1540 (inactive).

On to `COc1ccc(C(=O)CSc2nnc(-c3ccco3)o2)cc1`, for which the TR-FRET ratio is 1800 (inactive).

In the case of `Cn1cnnc1Sc1ccc(CN2CCN(C3CCCC3)C(CCO)C2)o1` (configuration not stated), the TR-FRET ratio is 1420 (inactive).

Regarding `O=[N+]([O-])c1ccccc1SNc1ccccn1`, the TR-FRET ratio was 1510 (inactive).

As for `COc1ccc(CCNC(=O)COC(=O)C2CCCCC2)cc1`, the TR-FRET ratio is 1330 (inactive).

`CN1CCC(=NNC(=O)CN(c2cccc(Cl)c2)S(C)(=O)=O)CC1`: the TR-FRET ratio is 1650 (inactive).

For the molecule `O=S1(=O)CC/C(=N\Nc2ccc(F)cc2)c2ccsc21`, the TR-FRET ratio is 1680 (inactive).

`C/C(CC(=O)N1CCN(C=O)CC1)=N\NC(=O)c1ccc(Br)cc1`: the TR-FRET ratio was 1640 (inactive).

For `NC1=NC2(CCCCC2)N(c2ccc(F)cc2F)C(N)=N1`, the TR-FRET ratio is 1410 (inactive).

In the case of `COc1ccc(S(=O)(=O)Nc2cccnc2)c(Cl)c1Cl`, the TR-FRET ratio is 1690 (inactive).

Take `CC1Cc2ccccc2N1C(=O)CSc1nnc(-c2ccc(S(=O)(=O)N3CCCC3)cc2)n1C` (configuration not stated): the TR-FRET ratio was 1610 (inactive).

For the molecule `COc1ccc2c(CC(=O)OCC(=O)Nc3ccccc3[N+](=O)[O-])coc2c1`, the TR-FRET ratio is 1720 (inactive).

With `CCOC(=O)c1sc(NC(=O)COc2ncnc3ccccc23)c(C(=O)OCC)c1C`, the TR-FRET ratio was 1650 (inactive).

Consider `O=C(NCc1ccccn1)c1cc(Br)ccc1Cl`, for which the TR-FRET ratio was 1620 (inactive).

With `Cc1cccc(Nc2nc3c(S(=O)(=O)c4ccccc4)nnn3c3ccccc23)c1C`, the TR-FRET ratio is 1540 (inactive).

Take `COc1ccc(C(=O)Nc2ccc(NC(=O)C(C)C)nc2)cc1`: the TR-FRET ratio was 1500 (inactive).

Regarding `CCOC(=O)N/N=C/c1cccnc1`, the TR-FRET ratio was 1540 (inactive).

For the molecule `O=C(CCN1CCCCC1)N=Nc1c(O)[nH]c2ccccc12`, the TR-FRET ratio was 1900 (inactive).

Consider `O=C(NCCOc1ccccc1F)Nc1ccc(Br)cc1`, for which the TR-FRET ratio is 1530 (inactive).

Consider `C/C(N)=C(/C#N)C(=O)COC(=O)CNS(=O)(=O)c1ccc(C)cc1`, for which the TR-FRET ratio was 1640 (inactive).

Consider `CN1CCN(c2ccc(S(=O)(=O)N3CCCCC3)cc2NC(=O)Cc2ccccc2F)CC1`, for which the TR-FRET ratio was 1600 (inactive).

For the molecule `CCOC(=O)C1(CCOc2ccccc2)CCN(C(=O)c2cncs2)CC1`, the TR-FRET ratio is 1510 (inactive).

Turning to `O=C(CCc1ccccc1)Nc1ccc(NC(=O)C2CCCCC2)nc1`, the TR-FRET ratio was 1430 (inactive).

`Cc1nc(N2CCOCC2)c2c(C)c(C(=O)Nc3ccc(C(F)(F)F)cc3)sc2n1`: the TR-FRET ratio was 1750 (inactive).

`CCCCOc1ccc(N(CC(=O)NC(C)C)C(=O)CCC(=O)Nc2ccccn2)cc1`: the TR-FRET ratio is 1760 (inactive).

For `COc1cc(/C=C/C(=O)O)cc(S(=O)(=O)Nc2ccccc2SC)c1OC`, the TR-FRET ratio was 1430 (inactive).

As for `COCCn1c(=O)[nH]c(=O)c2cc(C(=O)c3cc(OC)ccc3O)cnc21`, the TR-FRET ratio is 1460 (inactive).

For `O=C(Cc1c(F)cccc1Cl)Nc1ccc(-n2cnnn2)cc1`, the TR-FRET ratio was 1510 (inactive).

`COc1ccc(C)cc1NC(=O)Nc1ccccc1SC`: the TR-FRET ratio is 1480 (inactive).

On to `COc1cccc(NC(=O)CC(c2ccc(OC(C)C)cc2)c2ccccc2OC)c1` (configuration not stated), for which the TR-FRET ratio is 1470 (inactive).

In the case of `CC(C)N(C(=O)Cn1cc(SCC(=O)N2CCCC2)c2ccccc21)C(C)C`, the TR-FRET ratio is 1440 (inactive).

For the molecule `Cc1ccc(OCC(=O)NNC(=S)NCc2ccccc2)cc1`, the TR-FRET ratio is 1530 (inactive).

In the case of `COc1ccc(/C=N/NC(=O)c2ccccc2)cc1OS(=O)(=O)c1ccccc1`, the TR-FRET ratio is 1630 (inactive).

Take `CCn1ccnc1CN(C)Cc1nc(-c2ccc3c(c2)OCO3)no1`: the TR-FRET ratio is 1670 (inactive).

Regarding `COc1ccc(CC(NC(C)=O)C(=O)NC2CCN(C(=O)C3CC3)CC2)cc1OC` (configuration not stated), the TR-FRET ratio is 1430 (inactive).

For `CCCN(CC(=O)Nc1ccc(C(N)=O)cc1)CC(=O)Nc1ccccc1C`, the TR-FRET ratio was 1400 (inactive).

Turning to `CN(CCc1cnn(C)c1)Cc1cn(C)nc1-c1ccccc1F`, the TR-FRET ratio is 1360 (inactive).

As for `CCN(CC)c1ccc(C(=O)N/N=C(\C)c2cccc(OC)c2)cc1`, the TR-FRET ratio is 1500 (inactive).

For the molecule `COc1ccc(C(=O)NNC(=S)NC(=O)c2ccccc2[N+](=O)[O-])cc1`, the TR-FRET ratio was 1550 (inactive).

`COc1cccc(CC2(CO)CCCN(Cc3nc(-c4cccs4)oc3C)C2)c1` (configuration not stated): the TR-FRET ratio is 1600 (inactive).

Turning to `Cc1ccc(C(=O)NC(=S)NCCN2CCOCC2)cc1`, the TR-FRET ratio is 1640 (inactive).

In the case of `O=C(c1ccccc1Cl)N(Cc1ccccc1F)N1C(=O)CCCC1=O`, the TR-FRET ratio is 1570 (inactive).

As for `O=C(CC1SC(=Nc2ccccc2F)N(CCN2CCOCC2)C1=O)Nc1ccc(F)cc1F` (configuration not stated), the TR-FRET ratio was 1720 (inactive).
